The list is not random: actives were taken first. Their share in the collection is about 0.12%.
Casp1 inh = blocks human caspase-1 allosterically or competitively | P29466 | Caspase-1 enzyme, Ac-WEHD-AFC fluorogenic rate | Potency, µM (doses to about 57.5 µM), actives largely listed as inhibitors | 75,000 tested, 0.03% active | AID 900
Casp7 inh = caspase-7 (human) inhibition, allosteric or competitive; P55210; recombinant caspase-7, Ac-DEVD-AFC fluorescence rate; Potency, µM (top dose mostly 57.5 µM), most hits filed as inhibitors; 75,000 tested, 0.02% active; AID 889; active = well fitted inhibition curve with a large enough effect in the main read-out, with a control signal flat, not every such curve was filed as active; inconclusive = small, poorly fitted or top-dose-only effect, or a change in a side signal
USP2a inhib = inhibitors of human ubiquitin-specific protease USP2a; O75604; AID 927; USP2a enzymatic assay, qHTS inhibition; 60,000 tested, 0.1% active; Potency, µM (titrated, usually from 38.3 µM), most hits filed as inhibitors; also: nearly all actives have a fitted effect of over 60% in size
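USP2 core (20nM final) preincubated 30 min RT with compound, then Ub-PLA2 20nM and NBD C6-HPC 20uM final added; buffer 20mM Tris-HCl pH 8.0, 2mM CaCl2. Fluorescence Ex 460/Em 535 read at 0 and 2.5 h; normalized to NEM.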
Large screens that a line does not name were inactive. Unless noted, calls follow the shape of the dose curve; as a rule, active = well fitted curve in the direction sought with a large enough effect; inconclusive = small, poorly fitted or top-dose-only effect, or another doubt; inactive = no such curve, though single readings can be large; an effect the other way counts as inactive or inconclusive.

COC(=O)NC(c1ccc(Cl)cc1)C(C(C)=O)C(=O)OC (stereo not drawn)	none (no result: USP2a inhib)
O=c1n(-c2ccccc2)c(=O)n2n1CC[C@H]1/C(=N\OC[C@@H](O)COCc3ccco3)[C@H]3O[C@@H]3[C@@H](O)[C@@H]12	none (no result: USP2a inhib)
COc1cc(/C=C/C(=O)O)ccc1O	none
O=c1oc2ccccc2n1Cn1c(=O)oc2ccccc21	none
CC(=O)OCC1OC(c2ccccc2)C(OC(C)=O)C(OC(C)=O)C1OC(C)=O (stereo not drawn)	none
O=C(OCC1OC(OC(=O)c2cc(O)c(O)c(OC(=O)c3cc(O)c(O)c(O)c3)c2)[C@@H](OC(=O)c2cc(O)c(O)c(OC(=O)c3cc(O)c(O)c(O)c3)c2)C(OC(=O)c2cc(O)c(O)c(OC(=O)c3cc(O)c(O)c(O)c3)c2)C1OC(=O)c1cc(O)c(O)c(OC(=O)c2cc(O)c(O)c(O)c2)c1)c1cc(O)c(O)c(OC(=O)c2cc(O)c(O)c(O)c2)c1 (stereo partly drawn)	Casp1 inh inconclusive, Casp7 inh inconclusive, USP2a inhib 1µM
O=c1oc2ccccc2n1CCn1c2ccccc2c2nc3ccccc3nc21	USP2a inhib 10µM
CO[C@@H]1COC(=O)C/C=C\[C@H](C)[C@H](OC)COC(=O)[C@H]2CCCN2C(=O)C/C=C\[C@H]1C	none (no result: USP2a inhib)
CCNc1ncc2nc(-c3cccs3)c(=O)n(CCc3ccccc3)c2n1	Casp7 inh inconclusive (no result: Casp1 inh)
COC(=O)NC(/C(C(=O)OC)=C(\C)NCc1ccccc1)c1cccc(F)c1 (stereo not drawn)	none (no result: USP2a inhib)
N[C@H]1[C@@H](C(=O)O)[C@H]2C=C[C@H]1C2	none (no result: USP2a inhib)
CC(/C=C/C=C(C)/C=C/C(=O)O)=C\C=C\C=C(C)\C=C\C=C(C)\C=C\C(=O)O	none (no result: USP2a inhib)
COc1cc(/C=C/C(=O)/C=C(O)/C=C/c2ccc(O)c(OC)c2)ccc1O	Casp1 inh inconclusive, USP2a inhib 10µM
CC(C)CO/N=C1/C[C@@H](O)[C@@H](O)[C@@H]2[C@@H]3C(=O)N(C(C)(C)C)C(=O)[C@H]3CC[C@@H]12	none (no result: USP2a inhib)
CC(C)=NOCc1ccc(-c2cn([C@@H]3COC[C@@H]3O)nn2)cc1	none (no result: USP2a inhib)

Source: PubChem
